Out of some 190,000 compounds screened, about 1,900 (1%) were called active. The sample holds actives, similar compounds and a random draw of the others, so the mix is not that of the screen.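 Rule for the calls: active = percentage of spot-positive cells more than 3 SD above its plate mean, without a fluorescence outlier flag or 80% toxicity; inconclusive = no clear call, values can overlap the other calls; inactive = the rest.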
assay: GFP-LC3 puncta formation changes – imaging, high-content, MEF GFP-LC3, primary screen (AID 463193); conditions: autophagy, at 10 µM; % cells with GFP-LC3 spots: stronger effect = higher value; toxicity: measured here: cell loss, nuclei count;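 for % cells with GFP-LC3 spots: spot-positive cell cutoff set from DMSO-treated cells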;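 for toxicity: cell loss after 18 h compound exposure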

Row | SMILES | % cells with GFP-LC3 spots | toxicity
1 | COCCCNCCOCCOc1ccc(Cl)cc1Br | 5.65% (inactive) | 4.08%
2 | CCN1/C(=C/c2ccc3ccc(C)cc3[n+]2CC)Sc2ccccc21 | 42.4% (active) | 14.3%
3 | O=C(Cn1cnc2c(nnn2Cc2ccc(F)cc2)c1=O)NCc1ccc2c(c1)OCO2 | 2.36% (inactive) | -2.24%
4 | CCNC(=S)N(CCc1c(C)[nH]c2ccc(C)cc12)Cc1ccco1 | 19.1% (active) | 0.117%
5 | Cc1cnc(C(=O)OCC(=O)NCCCc2ccccc2)cn1 | 19.9% (inactive) | 14.4%
6 | CCOC(=O)/C(C#N)=C/c1ccc(N2CCN(Cc3ccccc3)CC2)cc1 | 10.3% (inactive) | 10.6%
7 | O=C(COc1ccc(Cl)cc1)N1CCN(c2cccc(C(F)(F)F)c2)CC1 | 9.65% (inactive) | -3.29%
8 | CN(c1ccccc1)S(=O)(=O)c1cc(C(=O)OCC(=O)N2CCN(C(=O)c3ccco3)CC2)ccc1Cl | 11.3% (active) | -3.57%
9 | Oc1ccc(-c2csc(Nc3cccnc3)n2)cc1 | 7.75% (inactive) | -0.924%
10 | CC(Nc1nc(N2CCCC2)nc2ccccc12)c1ccccc1 (centres undefined) | 13.8% (active) | -2.79%
11 | O=[N+]([O-])c1ccc(Sc2n[nH]c(-c3ccco3)n2)nc1 | 0% (inactive) | 4.9%
12 | Fc1ccc2nc(-c3ccccc3)nc(SCc3nnc(-c4ccccc4)o3)c2c1 | 4.88% (inactive) | 16.1%
13 | COC(=O)c1sc(N)c(C(=O)OC)c1COC(=O)CNS(=O)(=O)c1ccc(C)cc1 | 2.17% (inactive) | -4.43%
14 | Cc1ccc(NC(=O)c2ccccn2)cc1S(=O)(=O)N1CCOCC1 | 7.19% (inactive) | 21.1%
15 | COc1cccc2c(O)cc(=O)n(C)c12 | 6.52% (inactive) | 15.8%
16 | CCOC(=O)c1c(NC(=O)C(C)Sc2c[nH]c3ccccc23)sc2c1CCC2 (centres undefined) | 5.48% (inactive) | 2.6%
17 | CC1(C)C2CCC1(C)C(OC(=O)c1ccc(O)cc1)C2 (centres undefined) | 19.1% (inactive) | 2.39%
18 | CC1c2nc3ccccc3n2C(CC(=O)NCCCN2CCOCC2)C(=O)N1Cc1ccccc1 (centres undefined) | 6.3% (inactive) | -3.99%
19 | O=C(NCCOc1ccccc1F)Nc1ccc(Br)cc1 | 8.91% (inactive) | 10.2%
20 | Cc1ccc(NC2=C(Cl)C(=O)OC2OC(=O)c2ccccc2C)cc1 (centres undefined) | 9.77% (inactive) | 12.9%
21 | CN=c1scc(-c2cc(OC)ccc2OC)n1/N=C/c1c(C)[nH]c2ccccc12 | 8.49% (inactive) | 3.61%
22 | O=C(O)c1cccc(N=NN2CCCCCC2)c1 | 6.85% (inactive) | -1.54%
23 | COC(=O)[C@@H]1CC[C@H](C)[C@@H](c2ccc(C)cc2)N1C(=O)c1ccc(/C=N/O[C@H](C)c2cn([C@@H]3COC[C@H]3O)nn2)cc1 | 9.78% (inactive) | 5.86%
24 | CCc1ccc(Oc2coc3cc(OC(=O)c4cc5ccccc5oc4=O)ccc3c2=O)cc1 | 1.87% (inactive) | -5.27%

Row | SMILES | % cells with GFP-LC3 spots | toxicity
25 | N=c1c2c(-c3ccccc3)c(-c3ccccc3)oc2ncn1Cc1ccco1 | 5.09% (inactive) | -0.176%
26 | O=C(CSc1cccc2cccnc12)N/N=C/c1cccnc1 | 16.6% (inactive) | 24.2%
27 | O=C(Nc1ccccc1C(=O)N1CCCCCC1)c1ccccc1Cl | 43.8% (active) | -8.81%
28 | COc1ccccc1Nc1ncnc2c1oc1ccccc12 | 5.61% (inactive) | 1.55%
29 | Nc1nc(SCC(=O)N2CCN(S(=O)(=O)c3ccc(Cl)cc3)CC2)n[nH]1 | 1.97% (inactive) | -0.836%
30 | Cc1cc(C)c2c(n1)nn1c(N3CCOCC3)cc(C)nc21 | 8.07% (inactive) | 5.9%
31 | O=C(CN1C(=O)C2C3CCC(C3)C2C1=O)Oc1ccc2ccccc2c1 (centres undefined) | 18.4% (active) | -20.7%
32 | Fc1cccc2ncnc(OCc3ccccc3)c12 | 3.59% (inactive) | -3.11%
33 | CCCCc1ccc(NC(=S)N2CCCC(CO)C2)cc1 (centres undefined) | 11.5% (inactive) | 11.5%
34 | CCN1C(=O)/C(=C\N2CCOCC2)SC1=S | 5.71% (inactive) | -3.29%
35 | COC(=O)N/N=C/c1ccc(/C=N/NC(=O)OC)cc1 | 0.31% (inactive) | -3.93%
36 | CCc1ccc(NC(=O)Cn2nc(C)c([N+](=O)[O-])c2C)cc1 | 13.4% (active) | 38.8%
37 | O=C(NCCc1c[nH]c2ccccc12)C(=O)NCC1CCCO1 (centres undefined) | 2.06% (inactive) | 4.43%
38 | Nc1nc(NC(=O)/C=C/c2ccccc2)nn1-c1ccccc1 | 7.01% (inactive) | 2.03%
39 | N#Cc1ccsc1NC(=O)CN1CCN(S(=O)(=O)c2cc(Cl)ccc2Cl)CC1 | 7.41% (inactive) | 41.3%
40 | O=C(CSc1nc2ccccc2c(=O)n1CCCO)N1CCc2ccccc21 | 7.69% (inactive) | -0.286%
41 | COc1cccc(NC(=O)C(C)Oc2ccccc2)c1 (centres undefined) | 5.6% (inactive) | 4.79%
42 | COc1ccc(C(=O)NNc2cc(C)nc(NNC(=O)c3ccc(OC)cc3)n2)cc1 | 0% (inactive) | -3.42%
43 | COc1ccc(NC(=O)Cn2c(=O)n(Cc3ccco3)c(=O)c3ccccc32)cc1 | 3.23% (inactive) | -0.177%
44 | COC(=O)c1ccc(NC(=O)c2cc(Cl)ccc2OC)cc1 | 0.193% (inactive) | -8.44%
45 | Cc1ccc(S(=O)(=O)C(C#N)c2nc3ccccc3nc2N2CCCC2)cc1C (centres undefined) | 8.97% (inactive) | -8.37%
46 | N#Cc1c(-c2ccc(F)cc2)cc(C2CC2)nc1SCC(=O)c1cccs1 | 86.4% (active) | -1.55%
47 | CCCC(=O)NC(=S)Nc1ccc(CN2CCOCC2)cc1 | 10.3% (inactive) | -3.3%
